This passage reports z-score results from PubChem BioAssay AID1508600 (Functional Genomics Laboratory (NCATS/FGL), 2020).

The campaign covered roughly 53,000 sequences. About 3,700 (7%) were called active. Many of the other results were omitted from the sample, so actives are more common in it than they were. A number with no mark means an inactive call.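 Rule for the calls: active = gene knockdowns whose robust z-score for IL-1 alpha signal is at least 2 or at most -2, so actives lie on both sides; inactive = the rest.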

This experiment is described as follows: Components of the Cytosolic LPS Sensing Pathway: Gene Identification via Genome-wide siRNA Screen.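 Note: robust z of the log signal after scaling to non-targeting control siRNA wells of the plate.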 Conditions: RAW264.7 macrophages, IL-1a HTRF, actives lie on both sides, screened at 100 nM (by protocol), cells primed 5 h with Pam3CSK4 first. The gist of the method:
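Read-out: IL-1a HTRF on supernatant, divided by plate negative-control median ×100, log-transformed and converted to robust z-score. Cells were RAW264.7 given 100 nM siRNA, Pam3CSK4-primed 5 hours, then LipidA-transfected 24 hour.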
For GCAAUGGUGGUUCUAAUAUTT against Cmya5, the z-score was -0.00244.
The same measure for CCAAGUCUUGUAGUGGAGUTT against Vdac3: -0.269.
As for GUGUCUCUGUACUUAUUAUTT against Olfr483, the z-score is 0.69.
The same measure for AAAGGACUGCCUAAGACAATT against Vmn1r203: -0.921; for GUGUUCAGGAAGCUGGCAGTT against Klra19: 1.98; for UAACUGGGCUCACGUUGACTT against Pou2f1: 0.47.
For the sequence “GGCCCAUUUUGGUGUGCAUTT against Hyal3”, the z-score is -2 (active).
The figure for GCUAUAUAAAGGCUGAGUATT against Emilin3 is -0.128.
With CCUUCAACUAUGGCAAAUATT against Cacul1, the z-score was -0.241.
Regarding CCCGUACAUUGAGUGCAAUTT against 6330403K07Rik, the z-score is 0.414.
The figure for CACGACCUAGGUGUGACCATT against Arrdc2 is -2.31 (active); for GGAGACUUAUAACAUGUUUTT against Habp2 it is 2.19 (active); for GCAGGAGUAAGAAUGAAUGTT against Luzp1 it is 0.999.
With GCUCUCUCUCAUUGAUCUCTT against Olfr697, the z-score was -1.63.
With GCACUUUAAUCUGGCUACCTT against Dnmt3b, the z-score is -0.78.
The same measure for GGUACUGGAAAGAAAUGAGTT against Exph5: 0.356; for GGUAUUGGAAAGUAGAAACTT against Igflr1: 0.515; for GGCCUCCAAUAAAGCUCAGTT against Ttc28: -2.07 (active).
The same measure for GGGUAACAUGAAGAUCAAUTT against Rnf19a: 0.488; for GCAGAGAGAUACAUUAAAGTT against Adam10: 1.16; for CCUUGACCCAGAUUGAGAATT against Xkr6: 0.363.
GGAAACGAUGAAGAACAAATT against 4933427D06Rik: the z-score is -0.714.
The same measure for CCUACGGCAAACAGAGACUTT against Klk6: -2.29 (active); for GGACGGUCUUGCCUUCUUCTT against Fam222a: 0.901; for GGUGUUGAAAGUCAUUGUGTT against Med27: -0.196.
The same measure for GCCUUGAACUAUGCAUAGATT against Eno2: 1.7.
As to GGUGAUAAAGCUAUGUAUUTT against Ccn2, the z-score was 0.147.
The same measure for GGCAGGUUUUUGACAACUUTT against Fxyd4: 3.2 (active); for “GGAACAACGGAAAAGCGAGTT against Ankrd1”: 1.25; for CCACUUCUUUCCAUGAACUTT against Slc6a4: 0.7.
Regarding GGGCCCAGGCUAAAAUAAATT against Cfap100, the z-score is 0.367.
In the case of GCCAUUGGGUGUAACAUUUTT against Mpp6, the z-score was 3.35 (active).
The same measure for GACAAGCUGUGGAGAAGUGTT against Lce1b: 0.298; for GGACAAUGUGGUGCUGUCCTT against Slc34a3: 0.492; for GGGACUGGACCCAUACAAUTT against Cox5b: 4.27 (active).
The figure for GGACAGCUGUUUCAAUUCUTT against Il1rap is -0.162; for GGAAGACCAAUAGUACUGCTT against Il1rn it is -0.0282; for GGCUUGUUAAUGAAUGCACTT against Ankrd9 it is -0.894.
The figure for CGGAAAAUCCUGCCUCCCUTT against S100pbp is -0.36; for GGCAGCAGUUAAUUUACUUTT against Mmp21 it is -1.71; for GGCACUCAACACCUGUAUATT against Olfr640 it is -1.34.
For CCUGGGCCUUAACAAGAAGTT against Upf1, the z-score is -1.32.
The same measure for GGAGAUUCAUCGCUACCUUTT against Ccna1: 2.46 (active); for GGCUGUAUGACUCAGCUCUTT against Olfr711: -0.912; for CCAUGUGCUGUGCACUACGTT against Chst14: 0.358.
The same measure for GGAUGAAGCCUUCAUCAGGTT against Adcy6: 0.0162.
The figure for GGUGUGAUGCUUGAGUGUCTT against Skint3 is 2.08 (active).
As for GGUUUUACAUUCUGUGUUUTT against Spata9, the z-score was -0.898.
The figure for GGCACUGGCAGGAAAUUACTT against Alg6 is -1.52.
Take CGAGGAGCCUGAAAUAUGGTT against Exosc2: the z-score is -2.42 (active).
As for GGAGAAUGAGUGGUAUCUGTT against Msh2, the z-score was -1.48.
The figure for GGUGGACUUCGAGAACAUATT against Cyp2d26 is 0.75.
As for CGCUAGCUUAUUUUCCGCCTT against Slc49a4, the z-score was 1.1.
For the sequence GGCAUGCUUGGCUUAUUUGTT against Kcnk4, the z-score was 0.0317.
For GGUAUGGAUCAAGGUUCUUTT against Gja6, the z-score is 3.21 (active).
The same measure for GGGUGCUGUCAACAUAUGATT against Gabrq: 0.67; for GGCAGACCCAUAAUUAAUCTT against Arsk: -0.567.
For the sequence GGCCUAAAUUGACAAACUUTT against Oga, the z-score is 1.04.
The same measure for GGAGUUACGGGAUUCCGUUTT against Kras: 1.7; for GGGUUUGAUUCAUCAAAAATT against Peli1: 0.314.
The figure for CCACGUAGGUAAGUGUAGGTT against Oard1 is 0.81.
The same measure for GCAGUUCCCAUAGUUUUCUTT against Il1r2: 6.07 (active); for GGACACAUUCGAAUGAACCTT against Mkrn2: 0.0809; for GGAUGACGUAAUUGACGGCTT against Cyp19a1: 0.0212.
For the sequence CGAAAAUAUGGAUACUACUTT against Ippk, the z-score was 0.732.
For the sequence “GCCAGUUUUGGUAUCCCGUTT against Lpcat2”, the z-score is -1.2.
The same measure for GCCUCUGAGUUGCAUGAGUTT against Ppp2r5b: -0.736; for GAAAAAUAAUGGAGUUUGGTT against Gtf2h5: 0.513.
Take CCUACCAGUUCCUAUUUAGTT against Alas2: the z-score was 0.452.
As to GCUCAGUAAUCUGAGGCCATT against Lox, the z-score is -2.03 (active).
Consider GUAAUCACCUUAAAGAUGUTT against Cebpb, for which the z-score is 1.32.
The same measure for “CCUGGAACAUAGAUGUAUATT against Jmjd4”: 0.484; for GCCACUCUAGCUCGUAUUGTT against Des: 0.896; for “GGUGAUUUCUAUCGAUUUUTT against Dhrs9”: 0.144.
Take UCAAACUAGGUGCUGUUGUTT against Olfr584: the z-score is 0.998.
For the sequence GGCUCAGUGAAGGCAAGUUTT against Hspb2, the z-score is 2.56 (active).
For CCAUAUGUGCUCACCUUUATT against Marveld2, the z-score was -0.641.
For GGAGAACUCUUUCAGAUUCTT against Stk36, the z-score was 0.957.
The figure for GGAAGAAAGUGAGCCUUGUTT against Senp6 is -2.14 (active); for GCUGAACGUGAGAUUGUGCTT against Acta1 it is 1.33.
As to GGUGCAUUCCUUGUGAAUGTT against Ctbp2, the z-score is 0.141.
On to GCGAUAUUAACUAUGGAGATT against Gpr149, for which the z-score was -0.601.
Regarding GUGAGAAGUUGUGUAGAGCTT against Fmc1, the z-score is 1.84.
Regarding GGAUCAUCACUACUACAAUTT against 4932415M13Rik, the z-score was 2.37 (active).
The figure for GGUGGACAAGCAAGUCUAGTT against Ube2o is 1.97.
The figure for GCAGUGAUCCGGAACAAAUTT against Tmc3 is -0.455.
On to GGAACAAGGAUGUAAAAUUTT against Olfr1090, for which the z-score is -0.751.
The same measure for GCUCUACAGUAGAACAAACTT against Efcab5: 1.18; for CGCUCACUGGUUUUUAAUUTT against Itpripl2: 0.694; for CCUCCUCUCCUAAAUGCCUTT against Llcfc1: -1.23.
As for GGCAACUAAGGCUAAGAAGTT against H1f4, the z-score is -1.89.
GGAUGACUGAAUGAUGGGATT against Tcl1b5: the z-score was -2.15 (active).
The same measure for GCACAACGACCUUUCCAGGTT against Chst12: -0.561; for CGGUGAUAGUGGAGUUUGUTT against Olfr266: 0.542.
The figure for GGAUAAUGAUGUGAAAGGCTT against Mrps30 is 0.984; for GGAGUAUGUGGAAUGUCUATT against Creb3l1 it is -0.903.
The same measure for GGAUCAUAUAUGAAGCACATT against Mybl1: -2.16 (active); for GGGCUAUCGGUUGACAAAUTT against Riok2: 1.67.
GGAUAAAAGCAUUUGAGUCTT against Acp1: the z-score was 0.694.
With GCUCUGCUAUCGUGAUCUGTT against Kctd13, the z-score is 1.68.
Regarding GCAGAAAGCACACUCCUACTT against Psors1c2, the z-score was -2.02 (active).
The figure for GGUCAGAAAUUCUAAGUUGTT against Gpatch2 is 1.09.
With GGACUUUGUGGACAAAAUUTT against Ift20, the z-score was -1.64.
On to CCUCAAGGAACUGAAUGCCTT against Olfr1320, for which the z-score is 0.0261.
The figure for GGAACAACCACGGAACCCATT against Il1r2 is 0.335; for GGUACUGAGGUGAGCCUCUTT against Myocd it is -2.45 (active).
In the case of CCUAUCAUAACGGUGAUAATT against Ddb1, the z-score was -0.423.
The same measure for GCUCAUGUAUGUGAAUUUGTT against Ptx3: -1.25.
